Assay results from PubChem BioAssay AID720540 (National Center for Advancing Translational Sciences (NCATS), 2013).
Hit rate of the full screen: of about 1,300 compounds, about 460 (35%) were called active. Not shown: some 39% with an inconclusive outcome. The call rests on the fitted dose curve; in most records, active means well fitted inhibition curve with a large enough effect; inconclusive means small, poorly fitted or top-dose-only effect; inactive means flat fitted curve, though single readings scatter. The list shows a part of the results.

Biological target: Protein phosphatase EYA2 (Homo sapiens) (UniProt O00167)
Sequence (O00167 whole entry, looked up): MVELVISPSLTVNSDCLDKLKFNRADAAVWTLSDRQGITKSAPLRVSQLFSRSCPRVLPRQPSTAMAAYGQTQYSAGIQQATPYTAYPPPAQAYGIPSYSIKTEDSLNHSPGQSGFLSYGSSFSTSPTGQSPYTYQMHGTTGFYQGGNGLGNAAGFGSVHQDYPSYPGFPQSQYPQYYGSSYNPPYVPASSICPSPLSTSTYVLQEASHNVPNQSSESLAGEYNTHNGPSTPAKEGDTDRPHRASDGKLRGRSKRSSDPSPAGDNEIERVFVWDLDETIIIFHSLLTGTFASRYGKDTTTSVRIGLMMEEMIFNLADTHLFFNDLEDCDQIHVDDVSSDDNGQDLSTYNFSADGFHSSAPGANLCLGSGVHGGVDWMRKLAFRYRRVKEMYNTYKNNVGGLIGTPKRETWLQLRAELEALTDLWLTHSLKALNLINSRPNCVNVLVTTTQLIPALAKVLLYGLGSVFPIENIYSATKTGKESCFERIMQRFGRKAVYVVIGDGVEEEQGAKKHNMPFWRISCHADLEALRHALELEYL
Experiment: qHTS for Inhibitors of the Phosphatase Activity of Eya2: Confirmatory Assay for Cherry-picked Compounds; further: nearly all actives have a fitted effect of over 65% in size;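 on activity change, negative = inhibition: 0% = DMSO wells and -100% = EGTA control giving full inhibition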
Conditions: purified EYA2 phosphatase activity, qHTS confirmation; series mostly up to 46.1 µM; activity change, negative = inhibition: at the top concentration
Summary of the method: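 Eya2 (0.2 uM working solution) preincubated 10 min at room temperature with compound in pH 7.5 HEPES buffer with MgCl2, BSA, DTT. OMFP added (50 uM working solution), 10 min more; fluorescence 485/525 nm, normalized to EGTA and DMSO.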
Potency means the concentration at half of the fitted maximal effect.

Structure (SMILES) | activity change, negative = inhibition | Potency
O=C(Nc1ccc2nc(-c3ccco3)c(-c3ccco3)nc2c1)N1CCCC1 | – | 7.57 µM (active)
CCOc1ccc(NC(=O)c2sccc2-n2cccc2)cc1 | -22.2% (inactive) | –
CN(C)c1ccc(N=c2sc3ccccc3n2C)cc1 | – | 7.57 µM (active)
CCN(C)c1ccc(/C=C/c2ccnc3ccccc23)cc1 | – | 21.3 µM (active)
CN(C)c1ccc(C2C=Cc3ccccc32)c2ccccc12 (centres undefined) | – | 9.53 µM (active)
COc1ccc(CN(CCN(C)C)c2ccccn2)cc1 | -3.21% (inactive) | –
C[N+](C)(CCCCCI)c1ccc(/C=C/c2nc3ccccc3s2)cc1 | – | 13.5 µM (active)
COc1ccc(C(NC(C)=O)c2cc(Cl)c3cccnc3c2O)cc1OC (centres undefined) | – | 1.69 µM (active)
COc1ccc2ccccc2c1C=NN1CCCCC1 | – | 16.9 µM (active)
O=C(Nc1nc2c(F)cc(F)cc2s1)c1ccc([N+](=O)[O-])o1 | -27.1% (inactive) | –
COc1ccc(C(NC(C)=O)c2ccc3cccnc3c2O)cc1OC (centres undefined) | – | 1.69 µM (active)
O=C(Nc1ccccc1Cl)N1CCN(c2ccc3nnc(-c4ccccc4)n3n2)CC1 | – | 6.75 µM (active)
Cc1cccc(NC(=S)N(CCN2CCOCC2)Cc2cc3cc4c(cc3[nH]c2=O)OCCO4)c1 | -16.9% (inactive) | –
CCCC(=O)Nc1ccc(NC(=S)NC(=O)c2cccs2)cc1 | -22% (inactive) | –
O=C(O)c1cccc2cccc(-c3c4ccc(=O)c(O)c-4oc4c(O)c(O)ccc34)c12 | – | 3.79 µM (active)
O=C(Nc1nc(-c2ccccn2)cs1)c1cccc(S(=O)(=O)N2CCOCC2)c1 | – | 1.51 µM (active)
Cc1cc2oc(C(=O)N3CCN(Cc4ccccc4)CC3)c(C)c2cc1C | -28.7% (inactive) | –
Cc1cc2oc(C(=O)N(Cc3ccc(N(C)C)cc3)CC3CCCO3)c(C)c2cc1C (centres undefined) | – | 8.49 µM (active)
Cc1c(CC(=O)NCC(=O)O)c(=O)oc2cc3occ(-c4ccccc4)c3cc12 | – | 16.9 µM (active)
Nc1n[nH]c2cc(=O)n(-c3ccc(Cl)cc3)nc12 | -21.2% (inactive) | –
CN=c1scc(C)n1/N=C/c1ccc2c(c1)OCO2 | -29.4% (inactive) | –
CCN(Cc1cccc(S(=O)(=O)O)c1)c1ccc(C(=C2C=CC(=[N+](CC)Cc3cccc(S(=O)(=O)O)c3)C=C2)c2ccc(O)cc2S(=O)(=O)O)cc1 | – | 6.01 µM (active)
Cc1[nH]n(-c2cccc3ccccc23)c(=O)c1C=Nc1ccc2[nH]c(=O)[nH]c2c1 | – | 7.57 µM (active)
Cc1c(C(=O)O)cccc1-c1ccc(/C=C2\SC(=O)NC2=O)o1 | -17.9% (inactive) | –
O=C(NCCCO)c1ccc2nc(-c3ccco3)c(-c3ccco3)nc2c1 | – | 9.53 µM (active)

Structure (SMILES) | activity change, negative = inhibition | Potency
N#Cc1ccc(C(=O)N2CCC3CC2c2cc(-c4ccccc4)ccc23)cc1 (centres undefined) | -24.4% (inactive) | –
O=C(O)c1ccc(Nc2nc(-c3ccccc3)nc3ccccc23)cc1 | – | 8.49 µM (active)
Oc1[nH]c2ccccc2c1N=Nc1nc2ccccc2s1 | -30% (inactive) | –
Oc1c(C(c2ccc(Cl)cc2)N2CCCC2)cc(Cl)c2cccnc12 (centres undefined) | – | 6.75 µM (active)
CN(C)CCNc1ccc2ncn3c4ccc(O)cc4c(=O)c1c23 | – | 3.38 µM (active)
CN(C)c1ccc(/C=C2\C=Cc3ccccc32)cc1 | – | 6.01 µM (active)
c1ccc(-c2ccc(C3=Nn4c(nnc4-c4cc(-c5ccccc5)n[nH]4)SC3)cc2)cc1 | -22.5% (inactive) | –
COc1ccc(NC(=O)/C(C#N)=C/c2ccc(-c3ccc(Cl)c(C(=O)O)c3)o2)cc1 | – | 19 µM (active)
COc1ccc(C(=O)Oc2ccc(=O)n(-c3ccccc3)n2)cc1 | – | 8.49 µM (active)
Cc1c(C(=O)O)c(O)cc2c1C(=O)c1c(O)c([C@H]3O[C@H](CO)[C@@H](O)[C@H](O)[C@H]3O)c(O)c(O)c1C2=O | – | 16.9 µM (active)
C1=Cc2ccccc2/C1=C\c1cc[cH-]c1.[Fe+2].c1cc[cH-]c1 | – | 10.7 µM (active)
CCOc1cc(/C=C2/NC(=O)NC2=O)cc(Br)c1OCc1ccc(C(=O)O)cc1 | – | 21.3 µM (active)
C[C@H](CCC(=O)NCC(=O)O)[C@H]1CC[C@H]2[C@@H]3[C@H](O)C[C@@H]4C[C@H](O)CC[C@]4(C)[C@H]3C[C@H](O)[C@]12C | -6.72% (inactive) | –
CCOc1ccccc1C(=O)OCC(=O)Nc1nnc(-c2ccccc2)o1 | – | 19 µM (active)
CCOc1ccc(Nc2cc3n(c(=O)n2)CCc2cc(OC)c(OC)cc2-3)cc1 | – | 6.75 µM (active)
CCn1c2ccccc2c2cc(NC(=O)COC(=O)c3ccc(NC(=O)CC#N)cc3)ccc21 | -9.27% (inactive) | –
O=C1c2ccccc2C(=O)N1CCCc1cn(C[C@H]2CC[C@@H]([C@@H]3CC[C@H](Cn4cc(CCCN5C(=O)c6ccccc6C5=O)nn4)O3)O2)nn1 | -2.94% (inactive) | –
O=C1C(NS(=O)(=O)c2ccc(Br)cc2)=C(N2CCCCC2)C(=O)c2ccccc21 | – | 8.49 µM (active)
COc1ccc2[nH]cc(CCn3ccc(O)c(C/C=C/c4ccccc4)c3=O)c2c1 | – | 21.3 µM (active)
S=c1[nH]nc(-c2ccccn2)n1/N=C/c1ccc(Br)s1 | – | 16.9 µM (active)
COC(=O)c1sc2cc(C(F)(F)F)cnc2c1-c1cccnc1 | -1.68% (inactive) | –
CN(CC(=O)Nc1cccc(F)c1)C(=O)c1ccc(COc2ccccc2)cc1 | -2.16% (inactive) | –
Cn1c(=O)c(N)c2c3c(c(Br)ccc31)C(=O)c1ccccc1-2 | – | 6.01 µM (active)
CCC(=O)N1c2ccc(S(=O)(=O)N3CCN(c4ccc([N+](=O)[O-])cc4)CC3)cc2CC1C (centres undefined) | -21.1% (inactive) | –
O=C(O)c1ccccc1NC(c1ccccc1)c1ccc2cccnc2c1O (centres undefined) | – | 3.38 µM (active)

Structure (SMILES) | activity change, negative = inhibition | Potency
COc1ccc(N(CC(=O)Nc2nc3ccc(C)cc3s2)S(=O)(=O)c2c(C)nn(C)c2C)cc1 | -25.2% (inactive) | –
N#C/C(=C\c1ccc(OC(=O)c2ccc(Br)s2)cc1)c1nc2ccccc2[nH]1 | -29.8% (inactive) | –
COc1ccc(Cc2nc3c4c(ncn3n2)Oc2ccc3ccccc3c2C4c2ccc(OC)c(OC)c2)cc1 (centres undefined) | -18.2% (inactive) | –
COc1ccc(OC)c(Nc2nc(-c3sc(N)nc3C)cs2)c1 | – | 8.49 µM (active)
Cc1cc(Br)c(NC(=O)c2ccccc2[N+](=O)[O-])cc1C | -9.39% (inactive) | –
Cc1ccc(C(=O)N/C(=C\c2ccco2)C(=O)NCCCn2ccnc2)cc1 | – | 4.26 µM (active)
CCOC(=O)N1CCN(S(=O)(=O)c2ccc(C(=O)NNc3nc4ccc(Cl)cc4s3)cc2)CC1 | -26.1% (inactive) | –
Cc1cc(C)c2c(/C=C/c3ccc(N(C)C)cc3)ccnc2c1 | – | 9.53 µM (active)
Cc1cccc(C)c1OCc1cc(C(=O)N2CCN(c3ccccc3)CC2C)no1 (centres undefined) | -11.7% (inactive) | –
COc1ccccc1NC(=O)CCCCCN1C(=O)c2cccc3cccc(c23)C1=O | -15.8% (inactive) | –
O=S(=O)(Nc1cccc2cccnc12)c1ccccc1Br | – | 16.9 µM (active)
O=c1nc2c(O)cccn2c2c1c(=O)[nH]c1ccccc12 | – | 4.26 µM (active)
Nn1c(SCC(=O)Nc2ccc3c(c2)OCCO3)nnc1-c1ccccn1 | – | 21.3 µM (active)
Cn1cccc1/C=N/N1CCN(Cc2cccc3ccccc23)CC1 | – | 15.1 µM (active)
Clc1ccc(-n2nnnc2-c2cnc3ccccc3c2-c2ccccc2)cc1 | -27.9% (inactive) | –
Cc1ccc(S(=O)(=O)Nc2c(C)n(C)n(-c3ccccc3)c2=O)cc1C(=O)OC(C)C(=O)N(C)c1ccccc1 (centres undefined) | -22.5% (inactive) | –
O=C(Cc1ccc(F)cc1)Oc1ccc(C(=S)N2CCCC2)cc1 | – | 15.1 µM (active)
COCCNC(=O)CCC(=O)NNc1nc2ccccc2c2nc(-c3ccccc3)nn12 | -27% (inactive) | –
O=C(Nc1cc([N+](=O)[O-])ccc1O)c1cccc(C(=O)Nc2cc([N+](=O)[O-])ccc2O)c1 | – | 3.79 µM (active)
CN(C)c1ccc(/C=C/C=C2/C=Cc3ccccc32)cc1 | – | 4.26 µM (active)
Cc1nc(S/C(=C\c2ccc(-c3ccc(C(=O)O)c(Cl)c3)o2)C(=O)O)n[nH]1 | – | 15.1 µM (active)
O=C(N[C@@H]1CC[C@H](CCn2cc(-c3ccccn3)nn2)O[C@@H]1CO)c1ccncc1 | – | 19 µM (active)
NC(=O)c1ccc(-c2nnc(Nc3ccc(S(N)(=O)=O)cc3)c3ccccc23)cc1 | – | 13.5 µM (active)
O=C(NCc1ccco1)C1CC2CCC1C2 (centres undefined) | -4.68% (inactive) | –
COc1cc(OC)c(OC)cc1/C=C1\C=Cc2ccccc21 | – | 8.49 µM (active)

Structure (SMILES) | activity change, negative = inhibition | Potency
COc1cc(NC(=O)CSc2ccc(-c3ccccn3)nn2)cc(OC)c1 | – | 2.13 µM (active)
CCOc1ccc2nc(N3CCCC(C(=O)N4CCN(CC)CC4)C3)sc2c1 (centres undefined) | -10% (inactive) | –
O=C(c1cccs1)N1CCC(c2nc3c(nnn3Cc3cccc(Cl)c3)c(=O)[nH]2)CC1 | – | 10.7 µM (active)
O=C(Nc1nc(-c2ccccn2)cs1)C1CC(=O)N(c2ccc3c(c2)OCCO3)C1 (centres undefined) | – | 7.57 µM (active)
CN(C)c1ccc(C=C2C=Cc3ccccc32)cc1 | – | 3.79 µM (active)
CN(Cc1ccccc1F)c1nc(-c2cccnc2)nc2ccccc12 | -29% (inactive) | –
Cc1ccc(C(=O)Oc2ccc3ccc(=O)oc3c2)cc1 | – | 1.9 µM (active)
Cc1cc(C)c2nc(SCC(=O)N(C)C3CCS(=O)(=O)C3)cc(C)c2c1 (centres undefined) | 17.5% (inactive) | –
CCOc1ccc(Nc2nc(N)nc(CN(C)C3CCCCC3)n2)cc1 | -11.1% (inactive) | –
Cc1ccc(/C=C/C(=O)Nc2ccc(N(C)C)cc2)o1 | – | 19 µM (active)
CCOc1ccc(S(=O)(=O)NCc2ccc(C)cc2)c2cccnc12 | -14.1% (inactive) | –
O=C1C(Nc2cccc(O)c2)=C(N2CCCCC2)C(=O)c2ccccc21 | – | 15.1 µM (active)
CCOC(=O)c1[nH]c2ccc(C(=O)OC)cc2c1C(=O)OCC | – | 13.5 µM (active)
CCn1c(SCC(=O)N2CCN(c3ccccc3)CC2)nc2c(c1=O)SC(C)C2 (centres undefined) | -26.4% (inactive) | –
Nc1ccc2nc3c(=O)[nH]c(=S)[nH]c3nc2c1 | – | 6.01 µM (active)
CN(C)C(C)(C)C#CC(O)(c1ccccc1)c1ccccc1 | -3.24% (inactive) | –
Cc1cc(NC(=O)CSc2nnc(Nc3ccccc3F)s2)no1 | -3.99% (inactive) | –
FC(F)(F)c1ccc(CN2C[C@@H]3C(c4ccc(Cl)nc4)C4(c5cccnc5)CC3(C4)[C@H]2c2ccccc2)cc1 (some centres undefined) | -20.4% (inactive) | –
O=C(CN1C(=O)c2ccccc2C1=O)Nc1nc(-c2cccc([N+](=O)[O-])c2)cs1 | -5.34% (inactive) | –
CCOC(=O)c1c2ccc(OCC(=O)NN)cc2n2ccccc12 | -27% (inactive) | –
O=c1oc(-c2ccco2)nc2ccccc12 | – | 19 µM (active)
c1ccc2c(c1)nc(Nc1ccc(N3CCCCC3)cc1)c1nncn12 | – | 16.9 µM (active)
CC(=O)Oc1cccc2c1C(=O)C1CC=CC(OC(C)=O)C1C2=O (centres undefined) | – | 15.1 µM (active)
Cn1cc(SCC(=O)Nc2ccc3c(c2)OCCO3)c2ccccc21 | -12.8% (inactive) | –
